TDP1 cell noCPT – qHTS for Inhibitors of human tyrosyl-DNA phosphodiesterase 1 (TDP1): qHTS in cells in absence of CPT; Potency, µM (doses to about 46.2 µM), for the others: at the highest dose activity change, negative = growth inhibition, actives largely listed as inhibitors; DT40 Tdp1-/- hTDP1 cells, no CPT, ATP luminescence, 48 h; 420,000 compounds, 15% hits; also: potency is read from the fitted curve at half-maximal effect; nearly all actives have a fitted effect of over 55% in size
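Readout: luminescence from CellTiter-Glo after 30 min in the dark at RT. Cells: DT40 Tdp1-/- with stable hTDP1, 400/well. Exposure: compounds alone, ≥48 hr, 37 °C.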
12-LOX inh – Primary qHTS assay for inhibitors of human arachidonate 12S-lipoxygenase (ALOX12): Round 2; Potency, µM (series often up to 108 µM), for the others: at the highest dose activity change, negative = inhibition, most hits filed as inhibitors; purified 12hLO, xylenol orange hydroperoxide absorbance; 580,000 compounds, 1.1% hits; also: potency is read from the fitted curve at half-maximal effect
Target sequence (P18054 whole entry, looked up): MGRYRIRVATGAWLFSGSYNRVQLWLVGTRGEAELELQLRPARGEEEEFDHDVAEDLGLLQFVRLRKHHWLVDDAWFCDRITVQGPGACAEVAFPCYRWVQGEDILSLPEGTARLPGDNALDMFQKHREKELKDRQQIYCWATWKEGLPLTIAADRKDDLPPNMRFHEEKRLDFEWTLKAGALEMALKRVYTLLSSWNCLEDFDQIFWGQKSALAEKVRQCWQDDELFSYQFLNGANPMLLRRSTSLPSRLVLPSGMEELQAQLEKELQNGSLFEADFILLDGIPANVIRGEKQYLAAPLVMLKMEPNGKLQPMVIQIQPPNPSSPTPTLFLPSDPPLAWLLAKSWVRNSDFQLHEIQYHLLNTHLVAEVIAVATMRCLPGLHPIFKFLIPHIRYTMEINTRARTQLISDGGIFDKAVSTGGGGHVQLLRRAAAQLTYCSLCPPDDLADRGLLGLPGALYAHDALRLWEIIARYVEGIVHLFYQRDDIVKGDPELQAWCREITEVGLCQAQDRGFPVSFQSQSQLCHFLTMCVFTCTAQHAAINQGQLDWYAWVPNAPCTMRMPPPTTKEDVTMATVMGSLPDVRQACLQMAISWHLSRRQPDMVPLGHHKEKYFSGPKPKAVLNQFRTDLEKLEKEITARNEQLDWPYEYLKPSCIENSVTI
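Purified human 12hLO at 150 nM in 25 mM Hepes, 0.01% Triton X-100, pH 7.0, preincubated 15 min at room temperature with compound. Reaction started with 40 uM arachidonic acid, 30 min at room temperature. Hydroperoxide measured by Fe-xylenol orange, 573/405 nm absorbance ratio.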
IL1B secr inh – qHTS for Inhibitors of Inflammasome Signaling: IL-1-beta AlphaLISA Primary Screen; THP-1 LPS/ATP IL-1B secretion, AlphaLISA, 16 h; active compounds read low; 360,000 compounds, 4.7% hits; AID 743279, 2014; activity change, % at 57.5 µM; in the data active = activity change below about -50%; inconclusive = mostly about -30% to -49%
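Secreted IL-1B measured by AlphaLISA bead assay after 16 h compound exposure of THP-1 cells; compounds (final up to 57.5 uM) added 1 h before LPS (250 ng/mL) and ATP (1.25 mM) stimulation; lower signal means less secretion.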
HT1080-NT tox – qHTS for induction of synthetic lethality in tumor cells producing 2HG: qHTS for the HT-1080-NT fibrosarcoma cell line | Potency, µM (series often up to 46.1 µM), for inactives: at the top dose activity, negative = less viability, hits mostly cytotoxic | AID 686970, 2013 | 360,000 compounds, 1.6% hits | HT-1080-NT fibrosarcoma viability, CellTiter-Glo ATP luminescence, 48 h;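 also: NT is the 2HG producing partner of a matched IDH1 knockdown line; potency is read from the fitted curve at half-maximal effect; 0% = DMSO-treated cells and -100% = media-only wells without cells; nearly all actives have a fitted effect of over 55% in size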
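Viability of the 2HG-overproducing fibrosarcoma line after 48 hours of compound exposure at 37 degrees C was determined by luminescence with CellTiter-Glo, and concentration-effect curves were then fitted and categorized.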
HT1080 IDH1KD tx – qHTS for induction of synthetic lethality in tumor cells producing 2HG: qHTS for the HT-1080-IDH1KD cell line; HT-1080 IDH1 knockdown viability, ATP luminescence, 48 h; Potency, µM (top dose mostly 46.1 µM), without a hit: at the highest dose activity, negative = toxicity, usual class: cytotoxic; 360,000 compounds, 2% hits; AID 686971, 2013;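 also: potency is read from the fitted curve at half-maximal effect; 0% = DMSO wells and -100% = cell-free medium wells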
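Assay cells: HT-1080 with IDH1 knockdown, 750 per well, RPMI/5% FBS. Exposure: 48 h at 37 °C following 2 h pre-incubation. Read: CellTiter-Glo luminescence; fitted concentration-response, curve class assigned.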
TDP1 cell CPT – qHTS for Inhibitors of human tyrosyl-DNA phosphodiesterase 1 (TDP1): qHTS in cells in presence of CPT; Potency, µM (top dose mostly 46.2 µM), for the others: top-dose activity change, negative = growth inhibition, actives largely listed as inhibitors; 420,000 compounds, 12% hits; chicken DT40 Tdp1-/-;hTDP1 cells + 20 nM CPT, ATP luminescence, 48 h; AID 686979, 2013; also: potency is read from the fitted curve at half-maximal effect; nearly all actives have a fitted effect of over 55% in size
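Cell growth measured by CellTiter-Glo luminescence after a minimum 48 h, 37 C compound exposure with 20 nM CPT in Tdp1-knockout DT40 cells stably expressing hTDP1, seeded 400/well; qHTS titration format.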
An asterisk follows results filed as active; ? = inconclusive; / = not tested or not shown; [ ] = dose if it differs, or a comment. This is one part of a sample in which hits are shown more often than they occur. Unless noted, calls follow the shape of the dose curve; as a rule, active = well fitted curve in the direction sought with a large enough effect; inconclusive = small, poorly fitted or top-dose-only effect, or another doubt; inactive = no such curve, though single readings can be large; an effect the other way counts as inactive or inconclusive. Unless noted, % is scaled to controls: 0 for no effect and ±100 for the full control effect.

SMILES	TDP1 cell noCPT	12-LOX inh	IL1B secr inh	HT1080-NT tox	HT1080 IDH1KD tx	TDP1 cell CPT
CCc1noc(-c2cn(C3CCN(C(=O)c4sccc4C)C3)nn2)n1 (stereo not given)	/	44.7µM*	/	/	/	/
COc1ccc(CN2C(=O)CO[C@H](c3ccc(NC(=O)Cc4ccccc4)cc3)[C@H]2CO)cc1	/	2.2%	/	/	/	/
Cc1ccccc1-c1cccc2[nH]c3c(c12)CCN1C(=O)[C@H]2[C@H](C)ON(C)[C@H]2C[C@@H]31	/	-11.4%	/	/	/	/
O=C(NCCc1csc2nc(-c3ccccc3F)nn12)c1ccccc1C(F)(F)F	9.2µM*	-27.0%	/	/	/	7.31µM*
CC(NC(=O)[C@H]1O[C@@H]2OC(C)(C)O[C@@H]2[C@H]2OC(C)(C)O[C@H]21)C(=O)O (stereo not given in full)	/	5.8%	/	/	/	/
O=C(Cc1cn2ccsc2n1)Nc1ccc(S(=O)(=O)N2CCCCCC2)cc1	/	49.5%	/	/	/	/
Cc1cn2nc(C(=O)Nc3ccc(C)c(F)c3)cc2c(N2CCSCC2)n1	/	55.6%	/	/	/	/
CCOc1ccc(C2CC=C(C(C)=O)CN2S(=O)(=O)c2ccc(C)cc2)cc1 (stereo not given)	23.1µM*	-14.7%	-2.9	-10.9%	?	23.1µM*
Nc1ccccc1N1C(=O)c2ccccc2C1=O	/	2.7%	/	/	/	/
C(=N\Nc1cccc2cccnc12)/c1c[nH]c2ccccc12	/	31.6µM*	/	/	/	/
Cc1cccc(C2c3[nH]c4ccccc4c3CCN2Cc2cccn2-c2ncccn2)c1 (stereo not given)	23.1µM*	4.4%	-87.2*	?	?	?
Cc1ccc(-c2nn3c(C)nnc3s2)cc1NC(=O)c1ccc(Br)o1	-21.0%	?	13.7	5.5%	5.4%	?
CCOc1ccccc1NC(=O)C1CCCN(S(=O)(=O)c2ccc3c(c2)CCCN3C(C)=O)C1 (stereo not given)	14.6µM*	9.7%	-11.1	-2.5%	-10.1%	25.9µM*
Cc1cc(C)cc(S(=O)(=O)N2CCN(c3nc(-c4cccs4)nc4ccccc34)CC2)c1	?	/	/	22.1%	17.3%	?
COc1ccc(C2CC(=O)c3c(C)nc(Nc4ccccc4OC)nc3C2)cc1 (stereo not given)	/	14.1%	/	/	/	/
Cc1ccc(S(=O)(=O)c2nnn3c2nc(NCc2cccs2)c2sccc23)cc1	-25.6%	-16.9%	/	/	/	-4.3%
COc1ccccc1CNC(=O)CCCCn1c(=O)c2ccccc2n(Cc2ccccc2C)c1=O	2.91µM*	-26.8%	/	/	/	5.8µM*
N#C/C(=C\c1cccnc1)C(=O)NC1CCCCC1	23.1µM*	10.5%	-77.6*	7.9%	5.9%	?
Cc1nc2ccccc2c(=O)n1/N=C/c1c(O)ccc2oc3c(c12)CCCC3	18.4µM*	?	30.9	-0.1%	-13.6%	20.6µM*
CCn1nc(C)c(C(=O)NC(C)c2cnc(-c3ccncc3)nc2C)c1C (stereo not given)	/	14.1%	/	/	/	/
CCCCC(CC)CNC(=O)Cn1c(=O)[nH]c2ccsc2c1=O (stereo not given)	-3.6%	-15.3%	-8.6	6.5%	2.8%	-0.3%
O=C(NC1CCCN(c2cc(-c3ccc(F)cc3)[nH]n2)C1)c1ccccc1F (stereo not given)	/	31.0%	/	/	/	/
Cc1cccc(NC(=O)CSc2nc3ccc(NC(=O)COc4ccccc4F)cc3s2)c1	6.51µM*	0.0%	/	/	/	16.4µM*
Cn1c(-c2ccc3ccccc3c2)cc2ccccc21	/	-13.6%	/	/	/	/
Clc1ccc(COn2c(-c3ccc(Cl)cc3)nc3ccccc32)cc1	?	-27.8%	-25.8	-5.1%	8.5%	?
SMILES	TDP1 cell noCPT	12-LOX inh	IL1B secr inh	HT1080-NT tox	HT1080 IDH1KD tx	TDP1 cell CPT
COCCNC(=O)c1c(N)n(/N=C/c2cccs2)c2nc3ccccc3nc12	16.4µM*	145.0%[57.4 µM]	-2.9	-7.9%	-13.1%	?
Cc1cc(C)n(CCCNC(=O)c2cc(COc3ccc4sc(C)nc4c3)on2)n1	/	25.2%	/	/	/	/
COc1cc2c(cc1OC)C(C)N(C(=O)c1cc3ccccc3o1)CC2 (stereo not given)	?	20.6%	-59.4*	?	5.62µM*	8.2µM*
CCOc1ccc(-n2c(=O)c3c4c(sc3n(CC(=O)NC(C)CC)c2=O)CCC4)cc1 (stereo not given)	-14.6%	-12.3%	/	/	/	18.1%
CC(C(=O)NC(=O)NC1CCCCC1)N1CCN(C(c2ccccc2)c2ccccc2)CC1 (stereo not given)	14.6µM*	?	2.8	-1.5%	6.1%	23.1µM*
CC1=NN2C(=N)/C(=C\c3cc(C)n(Cc4ccccc4)c3C)C(=O)N=C2S1	25.9µM*	189.8%	-5.6	-4.5%	-1.9%	-7.4%
O=C(NNC(=S)NCCc1ccccc1)c1ccccc1	/	-3.5%	/	/	/	/
Cc1ccc(S(=O)(=O)N2CCOCC2)cc1NC(=O)C(c1ccc(Cl)cc1)C(C)C (stereo not given)	?	-16.1%	-58.0*	1.2%	-2.1%	?
COc1cccc(C(=O)NCCS(=O)(=O)NC(C)CCc2ccccc2)c1 (stereo not given)	6.51µM*	-16.3%	-3.6	3.0%	2.5%	?
COc1cc(N)c(Cc2nccc3cc(OC)c(OC)cc23)cc1OC	?	0.6%	18.3	-5.2%	-10.2%	?
O=C1c2ccccc2NC(c2ccc([N+](=O)[O-])cc2)N1O (stereo not given)	18.4µM*	-23.6%	19.8	-7.8%	-24.8%	20.6µM*
O=C(Cn1cnc2c(cnn2-c2ccc(F)cc2)c1=O)NCc1ccco1	5.8µM*	1.8%	39.0	?	18.4µM*	2.91µM*
Cc1ccc(F)cc1CNC(=O)c1cc(COc2ccc3ncccc3c2)on1	10.3µM*	14.3%	-29.0	-15.8%	-15.9%	4.11µM*
COc1ccc(OC)c(NC(=O)c2ccccc2SC)c1	-26.8%	11.0%	-11.0	24.1%	6.7%	1.7%
CC(C)C(=O)N1CCC1(C)C(=O)Nc1nc2ccccc2[nH]1 (stereo not given)	4.8%	0.7%	28.9	18.6%	1.5%	-0.9%
COC(=O)C(Cc1ccccc1)NC(=O)c1cccc(S(=O)(=O)N(C)C)c1 (stereo not given)	-4.6%	-27.7%	-88.7*	21.5%	21.8%	-0.6%
COc1ccccc1NC(=O)NC1(C(=O)N2CCC(O)CC2)CCCCC1	-11.7%	?	10.1	3.2%	1.7%	4.6%
Cn1c(NCc2ccccc2F)nc2cc(-c3cccc(Cl)c3)sc2c1=O	20.6µM*	-18.3%	-0.7	29.7%	-1.5%	14.6µM*
Nc1nccnc1C(=O)NCCSC1CCCC1	/	-2.1%	/	/	/	/

Screens deposited in PubChem BioAssay by National Center for Advancing Translational Sciences (NCATS).
